In all, about 310,000 compounds went through this assay and about 18,000 (5.8%) were called active. Where a call stands in place of a potency, no number is given. Another 22% or so got no clear call; they are omitted. The sample as a whole holds a higher share of actives than the screen did. Values without a mark were called inactive. Calls follow the shape of the dose curve; as a rule, active = well fitted inhibition curve with a large enough effect; inconclusive = small, poorly fitted or top-dose-only effect, or another doubt; inactive = no such curve, though single readings can be large or run the other way.
Assay: Primary qHTS for delayed death inhibitors of the malarial parasite plastid, 48 hour incubation
Conditions: P. falciparum luciferase growth in erythrocytes; series mostly up to 28.7 µM
Summary of the method: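 Luminescence readout; reporter = integrated firefly luciferase in P. falciparum. RBC culture at 2% hematocrit, 0.1% parasitemia final, 37 C/5% CO2; decreased signal taken as growth inhibition.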
Potency is read from the fitted curve at half-maximal effect.

SMILES	Potency	activity change, negative = inhibition
COc1ccc(-c2onc3ccc(C(C)=O)cc23)cc1	inactive	–
CCOC(=O)C1CCN(C(=O)Cn2cc(C#N)c3ccccc32)CC1	inactive	–
COc1ccc(N(C(=O)c2cccnc2)S(=O)(=O)c2ccc(OC)c(OC)c2)cc1	inactive	–
O=c1c(-c2cccc(Cl)c2)c[nH]n1-c1ccccc1	3.7 µM (active)	–
CCOC(=O)c1ccc(NC(=S)N2CCN(c3ccccn3)CC2)cc1	inactive	–
CCOC(=O)N1CCN(C(=O)C(C)NC(=O)c2ccco2)CC1 (configuration not stated)	inactive	–
COc1ccc(CCn2c(-c3ccco3)nc3nc4ccccc4nc32)cc1OC	inactive	–
COc1ccc(OC)c(-c2csc(-c3cccs3)n2)c1	inactive	–
Cc1cccc(-n2c(C)cc(/C=N\NC(=O)c3cccs3)c2C)c1	5.22 µM (active)	–
COc1ccc2c(c1)SC(C)CC2=O (configuration not stated)	inactive	–
O=C(NCCCN1CCCC1=O)c1ccc(S(=O)(=O)Nc2ccccc2)cc1	inactive	–
CCCOc1ccc(N/C=C/C(=O)C(C)(C)C)cc1	inactive	–
Cc1ccc(Oc2nc(-c3ccccn3)nc3ccccc23)cc1	1.47 µM (active)	–
CCOC(=O)c1sc(NC(=O)CSc2nc3c(c(=O)n2-c2ccccc2)SCC3)c(C(=O)OCC)c1C	1.65 µM (active)	–
CC1(C(=O)NNC(=S)NCC2CCCO2)CC1(Cl)Cl (configuration not stated)	inactive	–
CCOc1ccc(C(=O)CCC(=O)NC2=NCCS2)cc1	inactive	–
CN(C(=O)CN1C(=O)NC(C)(CCc2ccccc2)C1=O)c1ccccc1 (configuration not stated)	inactive	–
COc1c(C)cc(C(=O)C2CCCN(S(=O)(=O)c3c(C)noc3C)C2)cc1C (configuration not stated)	9.28 µM (active)	–
CCCc1cc(=O)oc2c(C)c(OC(C)C(=O)NCC(O)c3ccccc3)ccc12 (configuration not stated)	inactive	–
Cc1cccc(-n2nc3c(c2NC(=O)c2cc4ccccc4o2)CS(=O)(=O)C3)c1	inactive	–
Cn1c(Cc2cccs2)nnc1SCC(=O)Nc1ccccc1	inactive	–
O=C(Nc1cccc2cccnc12)c1cccc(Cl)c1	inactive	–
Cc1cc(C)c(C)c(S(=O)(=O)Nc2ccc(O)cc2)c1C	7.38 µM (active)	–
COc1ccccc1NC(=O)CSc1nnc(CNC(=O)c2ccccc2F)o1	inactive	–
CCOc1cc2[nH]c(=O)n(Cc3ccc(C(=O)NCCCN4CCCC4=O)cc3)c(=O)c2cc1OCC	inactive	–
O=C(CSc1nc(C2CC2)nc2ccccc12)Nc1cccc(O)c1	inactive	–

SMILES	Potency	activity change, negative = inhibition
CC(CCc1ccccc1)NC(=O)c1cnc(Cl)c(Cl)c1 (configuration not stated)	inactive	–
O=C(NCCCN1CCCC1=O)C(=O)NCC1OCCN1S(=O)(=O)c1ccc(Br)cc1 (configuration not stated)	inactive	–
CCCCCCC(O)(CCN1CCCCC1)c1ccccc1 (configuration not stated)	–	11.4% [at 0.00184 µM]
O=C(COC(=O)c1ccccc1Cl)NC1CCCCCCC1	inactive	–
COc1ccc(/C=C/C(=O)c2ccc(NS(=O)(=O)c3ccc(C)cc3)cc2)cc1O	14.7 µM (active)	–
Cc1ccccc1Nc1c([N+](=O)[O-])ccc2nonc12	inactive	–
O=C(CNc1ccccc1N1CCCC1=O)Nc1cc(Cl)ccc1-n1cncn1	inactive	–
COc1cc(C(=S)N2CCOCC2)ccc1O	inactive	–
S=C(Nc1ccc(Br)cc1)NC1CCN(Cc2ccccc2)CC1	11.7 µM (active)	–
CN1CCN(CCCCOc2cccc3ccccc23)CC1	inactive	–
COc1ccc(S(=O)(=O)NCc2cccnc2)cc1NC(=O)c1ccc(C)cc1	inactive	–
Cc1ccc(-c2noc(-c3ccccc3C(=O)NCC3CCCO3)n2)cc1 (configuration not stated)	inactive	–
C[C@@H]1CC[C@@]2(OC1)O[C@H]1C[C@H]3[C@@H]4CC=C5C[C@@H](O)[C@H](O)C[C@]5(C)C4CC[C@]3(C)[C@H]1[C@@H]2C (some centres not stated)	inactive	–
O=C(COC(=O)Cc1ccccc1F)NNC(=O)c1ccc(Cl)cc1	inactive	–
O=C(OCC(=O)N1CCCC1=O)c1cc(S(=O)(=O)N2CCOCC2)ccc1Cl	inactive	–
COc1cc([N+](=O)[O-])cc([N+](=O)[O-])c1NC(=O)N1CCOCC1	inactive	–
CC(C)CC(=O)c1c[nH]c(C(=O)NCc2ccccc2)c1	inactive	–
CCN(CC)CCNC(=O)c1ccc(NC(=O)c2c(F)cccc2Cl)cc1	inactive	–
CCCNC(=O)c1ccc(N2CCC3(CC2)CC(c2ccc(Cl)cc2)=NO3)c([N+](=O)[O-])c1	inactive	–
COC(=O)c1c(NC(=O)C(=O)N2CCCCC2)sc2c1CC(C)(C)OC2	inactive	–
CCc1c(C)nc(SCC(=O)NC2CCCC2)[nH]c1=O	inactive	–
CCCN(CC(=O)Nc1ccccc1C)C(=O)c1ccc2[nH]c3c(c2c1)CC(C)CC3 (configuration not stated)	10.4 µM (active)	–
Cc1ccc2c(c1)N(CC(=O)NCCCN1CCCCC1)C(=O)c1cccnc1O2	inactive	–
CCn1c(=O)c(C(=O)NCc2ccc3c(c2)OCO3)c(O)c2ccccc21	inactive	–
O=C(NC1CCN(Cc2ccccc2)CC1)c1ccccc1F	inactive	–
CSc1ncccc1C(=O)NCc1ccccc1Cl	inactive	–

From PubChem BioAssay AID504832 (National Center for Advancing Translational Sciences (NCATS), 2011)
